Compound activity deposited in PubChem BioAssay by Broad Institute.
Only a sample is shown.
aSyn UTR act: Activators working through SNCA 5'UTR binding (MLPCN); hit rate 7.1% among 300,000; AID 1814; activity score, % (tested at 7.5 µM), hits read low; alpha-synuclein 5'UTR reporter, activators screen; in the data active means activity score below about -60%
The depositor's hits bear a star.

SMILES	aSyn UTR act
COc1ccc2oc(=O)c(-c3csc(Nc4ccc(O)cc4)n3)cc2c1	-70*
CC(C)(C)C(=O)Nc1ccc(C(=O)Nc2cccnc2)cc1	-120*
COc1ccc2cc(-c3cc(C(=O)OCC(=O)Nc4c(C)n(C)n(-c5ccccc5)c4=O)c4ccccc4n3)ccc2c1	52
CSc1nc(-c2ccc(Cl)cc2)nn1S(=O)(=O)c1ccc(Cl)cc1	-74*
Cc1ccc(-n2nc(C)c3c2OC(N)=C(C#N)C3c2ccc(F)cc2)cc1 (stereo not given)	-75*
COc1cccc(NC(=O)N2CCc3ccccc3C2)c1	-104*
O=C(Nc1ccccc1)Nc1ccc(Cl)nc1Cl	-93*
Cc1ccccc1OCCC(=O)Nc1ccc2c(C)cc(=O)oc2c1	-64*
COc1cccc(-c2nnc3sc(-c4ccccc4)nn23)c1	-69*
C=CCOn1c(=O)c(-c2cc3ccccc3o2)[n+]([O-])c2ccccc21	-144*
Cc1cc(NC(=O)c2cc3cccc([N+](=O)[O-])c3[nH]2)ccc1F	-93*
COc1ccc(-n2ncc3c(NCc4ccc5c(c4)OCO5)ncnc32)cc1	-109*
CN(C#N)c1nc(Cl)nc(Nc2cccc(Cl)c2)n1	-66*
COc1ccc(-c2csc(Nc3cc(C)ccn3)n2)cc1C	-155*
COc1ccc(-c2cn3c(C)c(C(=O)Nc4cccc(C)n4)sc3n2)cc1	-97*
CCN(CC)C(=O)c1cc(-c2ccc(Br)cc2)on1	-152*
Cc1nc(N)sc1N=Nc1ccc(F)cc1	-107*
COc1ccc(-c2cc(C(=O)NCC(C)C)no2)cc1	-99*
O=C(NC(=S)NNC(=O)c1ccccc1O)c1ccco1	-99*
CNS(=O)(=O)c1ccc(NC(=O)c2cc(-c3ccncc3)nc3ccc(Cl)cc23)cc1	-98*
O=C(Cn1ncc(Cl)c(Cl)c1=O)N1CCOCC1	-62*
CC1Oc2ccccc2C=C1/C=N/NC(=O)c1ccccc1O (stereo not given)	-131*
O=C(CN1C(=O)c2ccccc2S1(=O)=O)c1ccc(F)cc1	92
COc1ccc(OC(=O)c2c(C)nn(-c3ccccc3)c2C)cc1	-103*
N#CC1=C(N)Oc2cc(N)ccc2C1c1cccc(Br)c1 (stereo not given)	119
SMILES	aSyn UTR act
CC1CCN(C(=O)Nc2ccc3nsnc3c2)CC1	-126*
COc1ccc(Nc2cc(Nc3ccccc3)ncn2)cc1	-81*
O=c1c2ccccc2nnn1COc1ccc(Cl)cc1Br	-154*
O=C(NCc1ccccc1Cl)c1ccc2ccccc2n1	-121*
Cc1cccc(NC(=O)c2cnn3ccccc23)c1C	-85*
Cc1cc(Cl)c2oc(C(=O)N3CCN(c4ccncc4)CC3)c(C)c2c1	90
O=C(CSCC(=O)Nc1ccccc1)N/N=C/c1c(O)ccc2ccccc12	76
COc1cc(/C=N/Nc2nc3ccccc3s2)cc([N+](=O)[O-])c1O	-100*
Cc1ccc(/C(C#N)=C\c2ccc(N3CCOCC3)o2)cc1	-313*
O=C(Nc1ccc(Cl)cc1)ON=C1CCCC1	-75*
CCOC(=O)N1CCC(Nc2nc3ccccc3nc2NS(=O)(=O)c2ccc(Cl)cc2)CC1	-88*
O=C(Nc1ccc(N2CCOCC2)cc1)c1cc2c(s1)CCCC2	-69*
O=C(COc1ccc2ccc(=O)oc2c1)Nc1nccs1	-85*
O=C(NCc1ccc(Cl)cc1)c1cnn2ccccc12	-142*
COCCNc1c(-c2ccc(OC)cc2)nc2ccc(Cl)cn12	-117*
Nc1nc(-c2ccc3ccccc3c2)cs1	-193*
S=C(Nc1ccc(Cl)cc1)Nc1ccc2cn[nH]c2c1	-175*
Cc1ccc(C)c(OCC(=O)Nc2cc(C)on2)c1	-80*
Cc1cc(C)n2cc(CSc3nc4ccccc4s3)nc2n1	-107*
CC(/C=N/Nc1nc(C)cc(=O)[nH]1)=C\c1ccccc1	-67*
Cc1cccc(Nc2nc(-c3ccc4c(c3)OCCO4)cs2)c1	-203*
FC(F)(F)c1ccc(C2NCCc3sccc32)cc1 (stereo not given)	-63*
C/C(=N\NC(=O)c1c(Cl)cnn1C)c1ccc(NC(=O)c2ccc(Br)o2)cc1	-116*
c1ccc(-c2ccc(-c3csnn3)cc2)cc1	-131*
c1ccc(-c2nnc(CN3CCCCC3)o2)cc1	-74*
SMILES	aSyn UTR act
CCCCOc1ccc(-n2nc(C)cc2C)nn1	-72*
CN1N=C(C(=O)N2CCc3c([nH]c4ccccc34)C2c2ccccc2Cl)CCC1=O (stereo not given)	-69*
COc1ccc2c(c1OC)C(=O)N1C(C(=O)O)Cc3c([nH]c4ccccc34)C21 (stereo not given)	-66*
Cc1cc(C)c2nc(NNC(=O)c3ccc(S(=O)(=O)N4CC(C)CC(C)C4)cc3)sc2c1 (stereo not given)	72
CCOC(=O)c1cn2nc(Oc3ccccc3)ccc2n1	-149*
Cc1ccccc1-c1nnc(SCc2ccccc2F)o1	-149*
COc1cc(OC)cc(-c2nc(-c3ccc(Br)cc3)no2)c1	-164*
Cn1nnnc1SCC(=O)Nc1ccc2c(c1)OCCO2	-86*
COc1ccc(OC)c(Nc2nc(-c3sc(NC(=O)CC(C)C)nc3C)cs2)c1	58
CCCCOc1ccc(CSC2=NCCN2)cc1[N+](=O)[O-]	-82*
COc1ccc(C(=O)Nc2ccc3c(c2)nc2n3CCSC2)cc1	-67*
CC(=O)c1sc(NC(=O)c2ccco2)nc1-c1ccccc1	-115*
